This assay has as its target Pantothenate synthetase (Mycobacterium tuberculosis (strain ATCC 25618 / H37Rv)) (UniProt P9WIL5). In words: Recombinant Mtb pantothenate synthetase (PanC) inhibitors, coupled enzyme, confirmatory (AID 375).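 Further: 0% = full reaction with vehicle and 100% = no enzyme background.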 Particulars: coupled enzyme assay; at 10 µM, active compounds read high.

A number with no mark means an inactive call. How the calls were made is not given here.

Chain of Pantothenate synthetase (Mycobacterium tuberculosis (strain ATCC 25618 / H37Rv)) (P9WIL5 whole entry, looked up): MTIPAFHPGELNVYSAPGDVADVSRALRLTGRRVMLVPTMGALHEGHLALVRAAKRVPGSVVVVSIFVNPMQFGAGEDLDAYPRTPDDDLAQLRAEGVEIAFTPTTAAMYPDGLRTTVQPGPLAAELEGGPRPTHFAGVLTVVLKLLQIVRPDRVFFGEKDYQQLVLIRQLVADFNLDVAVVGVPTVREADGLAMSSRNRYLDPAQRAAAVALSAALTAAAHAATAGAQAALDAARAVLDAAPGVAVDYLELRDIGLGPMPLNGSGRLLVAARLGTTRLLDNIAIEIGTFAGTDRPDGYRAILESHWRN

`CC(C)OCCCNC(=O)c1cc2c(s1)CS(=O)(=O)C2`: the inhibition (usually the percentage by which the read-out fell short of the control) was 0%.

On to `Clc1ccc(-n2nnnc2Sc2ncnc3sccc23)cc1`, for which the inhibition is 0%.

In the case of `Cc1c(C(=O)NC2CC2)oc2ccc(S(=O)(=O)N3CCCCCC3)cc12`, the inhibition was 0%.

In the case of `Cc1cc(NC(=O)CCC(=O)N(CC2CCCO2)C(C(=O)NC2CCCC2)c2ccccc2C)no1` (configuration not stated), the inhibition was 0%.

In the case of `CCCCc1ccc(NC(=O)N[C@H](C(=O)O)C(C)CC)cc1` (some centres not stated), the inhibition is 0%.

As for `CCc1cc2ccc(C)cc2nc1SCC(=O)N1CCN(C(=O)c2ccco2)CC1`, the inhibition is 0%.

As for `N#CCOc1nc(N2CCOCC2)nc(N2CCOCC2)n1`, the inhibition was 0%.

For the compound `Cc1nnc(SCc2cc(=O)[nH]c(N3CCCCC3)n2)s1`, the inhibition was 1%.

As for `O=C(C(c1ccccc1)c1ccccc1)N1CCN(Cc2ccccn2)CC1`, the inhibition was 0%.

Regarding `COC(=O)C(C)C1Sc2ccccc2NC1=O` (configuration not stated), the inhibition is 11%.

Regarding `CCOC(=O)c1cc(-c2ccc3c(c2)OCO3)nc2onc(C)c12`, the inhibition is 0%.

On to `c1ccc(CSCc2cn3ccsc3n2)cc1`, for which the inhibition was 0%.

For `CCn1cc(C2Nc3ccccc3C(=O)N2O)c(C)n1` (configuration not stated), the inhibition was 0%.

With `O=c1cc(CSc2nnnn2-c2ccccc2)nc2scc(-c3ccccc3)n12`, the inhibition was 3%.

Take `C/C(Cl)=C\Cn1c(Nc2ccc(C)cc2)nc2c1c(=O)n(C)c(=O)n2C`: the inhibition is 3%.

Take `O=C(Cn1c(=O)oc2ccccc21)Nc1ccc(S(=O)(=O)N2CCCCC2)cc1`: the inhibition was 0%.

Turning to `CC(=O)NCCCCCCNC(C)=O`, the inhibition is 0%.

`O=C(CCNS(=O)(=O)c1ccc(Br)s1)N1CCCCC1`: the inhibition was 0%.

As to `COc1ccc(-c2nnc(-c3ccc(N)cc3)o2)cc1`, the inhibition was 4%.

With `COc1cc(C2Nc3cccc4cccc(c34)N2)cc(OC)c1O`, the inhibition is 0%.

Regarding `CCCn1c(SCC(=O)N2CCc3ccccc3C2)nc2c1c(=O)n(C)c(=O)n2C`, the inhibition was 1%.

Take `CCCC(C(=O)NCc1ccco1)N(C(=O)CNS(=O)(=O)c1ccc(Cl)cc1)C1CCCC1` (configuration not stated): the inhibition was 0%.

As for `N#Cc1c(NC(=O)CSc2nc(N)cc(=O)[nH]2)sc2c1CCCCCC2`, the inhibition was 0%.

`CN1CCN(C(=O)c2ccc(CS(=O)(=O)c3c(Cl)cccc3Cl)o2)CC1`: the inhibition is 16%.

`CCOC(=O)c1ccc(NC(=O)c2ccc(NS(C)(=O)=O)cc2)cc1`: the inhibition is 0%.

As for `O=c1cc(CSc2nnc(COc3ccc(Cl)cc3)o2)c2ccccc2[nH]1`, the inhibition is 3%.

For `COc1ccc(C/C(N)=N/n2cnnc2)cc1Cl`, the inhibition was 0%.

With `COc1ncnc2c1N=C1CC(C)(C)CC(N)=C1S2`, the inhibition was 0%.

`FC(F)Oc1cccc2cccnc12`: the inhibition was 6%.

For the compound `Cc1ccc2c(c1C)NC(C)CC2C` (configuration not stated), the inhibition is 0%.

In the case of `O=C(NC1(C(F)(F)F)NC(=O)N(Cc2ccco2)C1=O)c1cccnc1` (configuration not stated), the inhibition was 11%.

Regarding `CCc1nnc(NC(=O)c2cc3ccccc3oc2=O)s1`, the inhibition was 2%.

For the compound `CN(C)c1ccc(NC(=O)c2cc3c(=O)n4ccccc4nc3n2C)cc1`, the inhibition is 7%.

Consider `Cc1noc(/C=C/N(C)C)c1S(=O)(=O)N1CCCC(C(=O)N2CCc3ccccc32)C1` (configuration not stated), for which the inhibition was 10%.

Turning to `O=C1c2ccccc2C(=O)N1c1cccc(-c2nc3ccccc3o2)c1`, the inhibition is 7%.

As for `O=C(CNC(=O)c1cccs1)NCCN1CCN(c2ccccc2F)CC1`, the inhibition is 0%.

With `COC(=O)CN(Cc1ccco1)S(=O)(=O)c1ccccc1`, the inhibition was 1%.

Consider `Cc1ccc(-c2noc(C3CCCN(C(=O)c4ccccc4)C3)n2)o1` (configuration not stated), for which the inhibition was 0%.

For `Cc1nc2ccccc2c2oc(C(=O)NCCN3CCCCC3C)cc12` (configuration not stated), the inhibition is 0%.

Turning to `Cc1cc(NC(=O)CSc2nnc(COc3cccc(C)c3C)n2Cc2ccco2)no1`, the inhibition is 0%.

On to `O=C(NCc1cccs1)C(Cc1ccccc1)n1cccc1` (configuration not stated), for which the inhibition is 0%.

With `COc1ccc(C(=O)OCC(=O)NCc2ccco2)cc1OC`, the inhibition is 0%.

Consider `CCOC(=O)c1nnn(-c2nonc2NC(C)=O)c1C`, for which the inhibition was 8%.

For `CCN1CCN(CCNC(=O)c2cn(C(C)c3ccccc3F)nn2)CC1` (configuration not stated), the inhibition is 0%.

On to `CS(=O)(=O)NCc1nnc(SCC(=O)NC2CCCCC2)n1-c1ccc(F)cc1`, for which the inhibition is 0%.

With `O=C(CCNC(=O)Cn1ccc2ccccc2c1=O)NCCN1CCN(c2ccccc2F)CC1`, the inhibition was 0%.

With `CCCOc1cccc(C(=O)Nc2cc(NC(=O)c3ccco3)ccc2OC)c1`, the inhibition was 0%.

The values above are taken from PubChem BioAssay.
